# Hits are enriched below; roughly 2.5% of the tested compounds scored in any of these assays.
# Cruzain inh Det = blocks cruzain activity in presence of Triton detergent; Potency, µM, for inactives: max response, negative = inhibition, hits mostly inhibitors; AID 1478; hit rate 0.43% among 200,000; purified cruzain, Z-FR-AMC fluorescence, 0.01% Triton; P25779;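 also: plate controls were neutral wells for no effect and buffer without enzyme for full effect; nearly all actives have a fitted effect of over 40% in size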
# Target sequence (P25779 123-467 limits assumed): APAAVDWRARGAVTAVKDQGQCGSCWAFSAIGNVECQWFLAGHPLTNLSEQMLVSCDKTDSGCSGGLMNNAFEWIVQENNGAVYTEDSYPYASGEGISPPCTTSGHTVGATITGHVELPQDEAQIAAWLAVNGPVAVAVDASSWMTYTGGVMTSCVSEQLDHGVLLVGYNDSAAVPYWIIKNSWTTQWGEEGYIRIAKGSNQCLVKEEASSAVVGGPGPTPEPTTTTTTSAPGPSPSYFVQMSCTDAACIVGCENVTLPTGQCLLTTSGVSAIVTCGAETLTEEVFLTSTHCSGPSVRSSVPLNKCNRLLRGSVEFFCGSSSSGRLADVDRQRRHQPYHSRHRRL
#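 Detergent-containing arm of a paired screen for aggregation-based inhibition: 0.01% Triton X-100 present. Cruzain at 1.5 nM cleaved 2 uM Z-FR-AMC at pH 5.5 with 5 mM DTT; AMC fluorescence gain over 60 s measured activity.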
# Cruzain noTriton = inhibitors of Trypanosoma cruzi cruzain without detergent | purified cruzain, Z-FR-AMC fluorescence, no detergent | P25779 | Potency, µM, for inactives: max response, negative = inhibition, usual class: inhibitors | hit rate 2.3% among 200,000;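 also: plate controls were enzyme without inhibitor for no effect and buffer without enzyme for full effect; nearly all actives have a fitted effect of over 40% in size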
#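 Detergent-free condition (0.00005% Triton X-100) in acetate buffer pH 5.5 with DTT. 1.5 nM enzyme and compound were pre-mixed 15 min, then 2 uM Z-FR-AMC substrate added; reaction progress from fluorescence change between first and third reads (60 s).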
# Starred values were filed as active, the others as inactive; ? = inconclusive. Calls follow the shape of the dose curve; as a rule, active = well fitted curve in the direction sought with a large enough effect; inconclusive = small, poorly fitted or top-dose-only effect, or another doubt; inactive = no such curve, though single readings can be large; an effect the other way counts as inactive or inconclusive. Potency is read from the fitted curve at half-maximal effect.
SMILES,Cruzain inh Det,Cruzain noTriton
Cc1cc(NS(=O)(=O)c2ccc(Nc3nc(-c4sc(NC(=O)c5ccccc5)nc4C)cs3)cc2)no1,-11.4%,6.31µM*
OCCCc1nc2ccccc2n1CCCCOc1ccccc1,-5.0%,-1.4%
COc1ccc(C(C(=O)NC2CCCCC2)N(C(=O)c2sc(C)nc2C)c2ccccc2)cc1 (centres undefined),-2.0%,0.8%
CN(C)c1ncc2nc(-c3cc(F)cc(F)c3)c(=O)n(Cc3ccc(F)cc3)c2n1,3.8%,4.3%
O=c1[nH]cnc2scc(-c3cccs3)c12,-1.6%,3.6%
CCCn1c(SCC(=O)N2N=C3/C(=C/c4ccc(OC)cc4)CCCC3C2c2ccc(OC)cc2)n[nH]c1=O (centres undefined),-11.1%,14.9%
COc1ccc(/C=C/C(=O)Nc2ccc(OC)cc2[N+](=O)[O-])cc1,-1.6%,-6.8%
Cc1nn(-c2ccccc2)c(N2CCCC2)c1/C=N/NC(=O)c1cc(-c2cccs2)nc2ccccc12,-4.7%,10µM*
Cc1sc2ncnc(SCC(=O)c3cccs3)c2c1C,2.4%,?
CCc1ccc(-c2cn3c(n2)sc2cc(C(=O)NCCC4=CCCCC4)ccc23)cc1,-0.3%,2.7%
O=C(CSc1nc2cc(S(=O)(=O)N3CCOCC3)ccc2o1)NC1CCCc2ccccc21 (centres undefined),-3.0%,25.1µM*
Cc1cc(C)nc(SCc2cc(=O)c(OC(=O)c3ccc(Br)o3)co2)n1,?,-14.6%
COc1ccc(NC(=O)C2=CC(c3ccc4c(c3)OCO4)=NS(=O)(=O)N2C)cc1,-3.6%,?
COc1ccc(C2CC(=O)N3CN(C4CCCCC4)CSC3=C2C#N)c(OC)c1 (centres undefined),25.1µM*,28.4%
COc1ccc(C(=O)N2c3ccccc3C=CC2C#N)cc1 (centres undefined),-14.3%,-1.5%
CC(=O)c1c(C)[nH]c(C(=O)COC(=O)CCSc2ccccc2)c1C,15.8µM*,?
CC(C)CC(NC(=O)C1CCCCC1)C(=O)Nc1cccc(C(F)(F)F)c1 (centres undefined),-16.7%,-9.9%
CCOC(=O)c1sc(NC(=O)c2cc(-c3ccc(C)cc3)nc3ccccc23)c(C#N)c1C,-1.1%,10µM*
COc1ccc(-n2cc(C(=O)Nc3ccccc3C#N)c3ccccc3c2=O)cc1,-4.4%,?
CN1CCN(C(=S)Nc2ccc(Cl)cc2Cl)CC1,3.1%,1.58µM*
COc1cccc2cc(/C(C)=N/Nc3nc(-c4cc(C)ccc4C)cs3)c(=O)oc12,-16.2%,5.01µM*
CCN(CC)S(=O)(=O)c1ccc(-c2nnc(SCc3nnc(-c4ccccc4)o3)o2)cc1,2.5%,25.1µM*
Cc1ccc(C2=N/C(=C\c3cccnc3)C(=O)O2)cc1,14.1µM*,12.6µM*
O=C(CC1S/C(=N/N=C/c2cccs2)NC1=O)Nc1ccc(Cl)cc1 (centres undefined),-1.9%,-26.7%
COc1ccc(C2CC(=O)N3CN(c4ccccc4F)CSC3=C2C#N)cc1OC (centres undefined),1.1%,2.3%
SMILES,Cruzain inh Det,Cruzain noTriton
Cc1ccc(-c2cc(NC(=O)c3ccccc3Cl)on2)cc1,-4.9%,?
CC1=C(c2ccc(C)cc2)S(=O)(=O)N(Cc2ccc(C(=O)Nc3ccccc3C)cc2)C1=O,-3.6%,?
COc1ccc(N=C2C(=Nc3ccc(OC)cc3)N(c3ccc(N(C)C)cc3)C(=S)N2c2ccc(OC)cc2)cc1,-5.0%,7.94µM*
N#C[C@H]1[C@H](c2ccccc2)[C@](C#N)(C(=O)c2ccccc2)[C@@H]2C=Cc3ccccc3N21,-3.9%,25.1µM*
CCN(c1ccccc1)S(=O)(=O)c1cc(Br)cc2c1N(C(=O)C1CC1)CC2,-5.0%,-7.6%
Cc1ccc2nc(-c3ccc(NC(=O)c4ccco4)cc3)[nH]c2c1,25.1µM*,-0.7%
COc1ccc(NC(=O)N2CCCC3(CCN(C(=O)c4c(C)noc4C)CC3)C2)cc1,-1.7%,-0.2%
CC(=O)N1CCc2c(sc3c2c(=O)n(-c2ccc(C)cc2)c(=O)n3Cc2c(F)cccc2Cl)C1,-1.9%,-11.1%
Cc1ccccc1NC(=O)COC(=O)/C=C/c1cn(-c2ccccc2)nc1-c1cccnc1,-5.1%,25.1µM*
Cc1nn(-c2ccccc2)c(N2CCCC2)c1/C=N/NC(=S)Nc1ccccc1C(F)(F)F,-6.8%,?
Cc1ccc(S(=O)(=O)NCC(=O)OCN2C(=O)c3ccccc3C2=O)cc1,22.4µM*,25.1µM*
CCCN(c1ccccc1F)S(=O)(=O)c1cc(-c2cc(C)no2)ccc1C,-5.7%,-17.2%
Cc1ccc(NC(=S)NC(NC(=O)c2ccco2)C(Cl)(Cl)Cl)cc1 (centres undefined),4.47µM*,15.0%
CCNC(=S)N/N=C/c1ccc(OCCOc2ccccc2C)cc1,1.6%,15.8µM*
CCN(CC)S(=O)(=O)c1cc(C(=O)OCC(=O)c2ccc3c(c2)NC(=O)CO3)ccc1Cl,-4.2%,2.8%
NS(=O)(=O)O,6.5%,7.1%
CCCCOP(=O)(OCCCC)C(Nc1ccccc1)c1ccc2c(c1)OCO2 (centres undefined),-12.5%,5.9%
Cc1ccc(NC(=O)CC2Nc3cc(C)c(C)cc3NC2=O)c(C)c1 (centres undefined),-3.6%,-13.5%
c1ccc2c(-n3ccnc3)nc(-c3ccoc3)nc2c1,-5.1%,-1.9%
COc1ccc(NC(=S)Nc2ccc(OCc3ccccc3)cc2)cc1OC,-7.8%,?
S=C1NCCc2ccccc2C1c1ccccc1 (centres undefined),?,31.6µM*
O=C(NCc1ccc(Cl)cc1)c1cc(-c2ccc(F)cc2)on1,-1.9%,?
CCC(=O)C1=C(c2ccc(F)cc2)N(C(=O)CC)n2c(nnc2-c2ccc(OC)cc2)S1,1.8%,-13.5%
COc1ccc(/C=C/C(=O)Oc2cccc(/C=N/NC(=O)c3cccc(F)c3)c2)cc1,0.6%,?
Cc1ccc(NC(=O)C(NS(=O)(=O)c2ccc3c(c2)CCC(=O)N3)c2ccccc2)cc1C (centres undefined),-0.9%,-5.3%
SMILES,Cruzain inh Det,Cruzain noTriton
COc1cccc(NC(=O)Cn2c(=O)n(CCC(=O)NCc3ccccc3OC)c(=O)c3ccccc32)c1,-1.3%,3.7%
Cc1ccc(CNC(=O)/C=C/c2ccccc2Cl)cc1,0.4%,-2.2%
COCC(=O)Nc1ccc(Nc2ccccc2)cc1,4.7%,25.1µM*
COc1ccccc1N/C(=N/c1nc(C)cc(C)n1)NC(C)=O,3.0%,2.0%
O=C(Cn1c(=O)n(Cc2nc(-c3ccccc3)no2)c(=O)c2cc3c(cc21)OCO3)Nc1ccccc1,-4.3%,?
O=C(CSc1nc2cc(Cl)ccc2c(=O)n1Cc1ccco1)Nc1ccc(S(=O)(=O)N2CCOCC2)cc1,-4.8%,?
CC1CCc2c(sc3nc(-c4cc5cc(Br)ccc5oc4=O)[nH]c(=O)c23)C1 (centres undefined),-1.8%,8.2%
COC(=O)C1=C(C)Nc2sc(C(N)=O)c(N)c2C1c1ccncc1 (centres undefined),-3.8%,-12.1%
COc1ccc2nc(-c3ccc(N)cc3)[nH]c2c1,28.2µM*,10µM*
CCNc1ncc2nc(C)c(=O)n(C[C@H]3CCCO3)c2n1,20µM*,?
CC1=CC(C)(C)Nc2ccc(OC(=O)CCN3C(=O)c4ccccc4C3=O)cc21,-14.2%,8.6%
COc1ccccc1C(=O)NC(=S)/C=C1/N(C)c2ccccc2C1(C)C,14.1µM*,25.1µM*

# Screens as filed in PubChem BioAssay.
